Nine compounds from ChEMBL document CHEMBL1961873, “Compounds: GSK PKIS; Assays: Nanosyn kinase panel” (2012) can be followed below.

Molecules are shown by their SMILES.

Assay [1] addresses MAP/microtubule affinity-regulating kinase 3 (Homo sapiens) (UniProt P27448). The conditions noted are these: at 1 µM.
Assay [2] concerns the target T1, MAP/microtubule affinity-regulating kinase 4 (Homo sapiens) (UniProt Q96L34).
T1 sequence (whole entry): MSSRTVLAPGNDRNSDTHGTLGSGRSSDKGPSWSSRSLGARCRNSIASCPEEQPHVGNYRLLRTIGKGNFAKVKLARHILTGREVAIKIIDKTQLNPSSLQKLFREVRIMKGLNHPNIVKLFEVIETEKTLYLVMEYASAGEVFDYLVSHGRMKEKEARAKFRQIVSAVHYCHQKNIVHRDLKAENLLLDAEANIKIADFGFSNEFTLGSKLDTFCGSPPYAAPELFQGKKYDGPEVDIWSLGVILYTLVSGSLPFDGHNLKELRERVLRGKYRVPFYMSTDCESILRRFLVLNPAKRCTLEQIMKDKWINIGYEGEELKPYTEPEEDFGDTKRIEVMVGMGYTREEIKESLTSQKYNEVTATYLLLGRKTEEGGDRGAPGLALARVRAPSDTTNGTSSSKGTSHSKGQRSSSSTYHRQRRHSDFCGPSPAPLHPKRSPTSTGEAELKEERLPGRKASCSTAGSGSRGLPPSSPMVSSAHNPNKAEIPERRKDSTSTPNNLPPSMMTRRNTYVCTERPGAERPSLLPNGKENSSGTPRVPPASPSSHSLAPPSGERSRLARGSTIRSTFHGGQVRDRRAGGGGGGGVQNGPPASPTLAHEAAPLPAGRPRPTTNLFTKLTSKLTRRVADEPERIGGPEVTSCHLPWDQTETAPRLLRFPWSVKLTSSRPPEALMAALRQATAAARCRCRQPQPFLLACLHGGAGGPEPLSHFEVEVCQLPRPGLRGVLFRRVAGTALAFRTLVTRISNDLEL
The following applies: at 0.1 µM.

Assay [3] deals with T1, MAP/microtubule affinity-regulating kinase 4 (Homo sapiens). The following applies: at 1 µM.
Assay [4] has as its target Maternal embryonic leucine zipper kinase (Homo sapiens) (UniProt Q14680). The following applies: at 0.1 µM.
For assay [5] the target is unchanged. The conditions noted are these: at 1 µM.
In assay [6] the target is MAP kinase-interacting serine/threonine-protein kinase 1 (Homo sapiens) (UniProt Q9BUB5). The following applies: at 0.1 µM.
Chain of MAP kinase-interacting serine/threonine-protein kinase 1 (Homo sapiens) (Q9BUB5 whole entry, looked up): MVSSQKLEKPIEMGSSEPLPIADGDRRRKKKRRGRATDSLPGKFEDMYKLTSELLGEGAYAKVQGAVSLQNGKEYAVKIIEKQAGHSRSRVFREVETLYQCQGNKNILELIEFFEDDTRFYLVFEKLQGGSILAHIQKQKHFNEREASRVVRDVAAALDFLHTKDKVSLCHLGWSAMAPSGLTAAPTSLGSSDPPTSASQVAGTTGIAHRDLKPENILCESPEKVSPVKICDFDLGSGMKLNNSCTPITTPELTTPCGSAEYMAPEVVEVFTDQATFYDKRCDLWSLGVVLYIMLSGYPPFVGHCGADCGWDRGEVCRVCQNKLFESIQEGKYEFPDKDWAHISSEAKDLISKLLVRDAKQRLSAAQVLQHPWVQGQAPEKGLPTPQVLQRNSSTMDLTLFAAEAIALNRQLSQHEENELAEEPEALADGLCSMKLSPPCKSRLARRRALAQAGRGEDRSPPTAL
The target is the same in assay [7]. The conditions noted are these: at 1 µM.
Assay [8] deals with MAP kinase-interacting serine/threonine-protein kinase 2 (Homo sapiens) (UniProt Q9HBH9). The conditions noted are these: at 0.1 µM.
Assay [9] has the same target. The conditions noted are these: at 1 µM.
The target of assay [10] is Serine/threonine-protein kinase MARK2 (Homo sapiens) (UniProt Q7KZI7). The conditions noted are these: at 0.1 µM.
Chain of Serine/threonine-protein kinase MARK2 (Homo sapiens) (Q7KZI7 whole entry): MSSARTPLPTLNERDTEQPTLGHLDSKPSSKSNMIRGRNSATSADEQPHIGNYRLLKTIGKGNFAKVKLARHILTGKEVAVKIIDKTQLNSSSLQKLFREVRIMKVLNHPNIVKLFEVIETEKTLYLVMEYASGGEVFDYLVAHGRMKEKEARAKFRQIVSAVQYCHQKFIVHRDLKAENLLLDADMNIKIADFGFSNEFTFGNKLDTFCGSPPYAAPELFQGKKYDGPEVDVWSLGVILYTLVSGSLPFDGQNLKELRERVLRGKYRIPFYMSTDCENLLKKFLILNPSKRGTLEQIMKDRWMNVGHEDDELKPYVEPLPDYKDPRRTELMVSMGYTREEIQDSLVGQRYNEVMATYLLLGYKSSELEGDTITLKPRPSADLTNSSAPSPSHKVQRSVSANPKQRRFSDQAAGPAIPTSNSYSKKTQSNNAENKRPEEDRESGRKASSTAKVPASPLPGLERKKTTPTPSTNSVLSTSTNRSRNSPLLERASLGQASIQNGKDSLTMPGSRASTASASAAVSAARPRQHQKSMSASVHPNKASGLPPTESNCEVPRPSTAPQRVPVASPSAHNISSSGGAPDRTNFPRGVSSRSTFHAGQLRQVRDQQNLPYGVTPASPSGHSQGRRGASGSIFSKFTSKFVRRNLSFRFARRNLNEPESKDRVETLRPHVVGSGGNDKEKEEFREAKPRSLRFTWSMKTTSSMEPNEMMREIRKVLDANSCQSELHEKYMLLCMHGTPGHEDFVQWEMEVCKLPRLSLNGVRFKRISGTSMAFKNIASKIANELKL
For assay [11] the target is unchanged. The following applies: at 1 µM.
Assay [12] addresses PAS domain-containing serine/threonine-protein kinase (Homo sapiens) (UniProt Q96RG2). The following applies: at 0.1 µM.
The target is the same in assay [13]. The conditions noted are these: at 1 µM.
The target in assay [14] is Phosphorylase b kinase gamma catalytic chain, skeletal muscle/heart isoform (Homo sapiens) (UniProt Q16816). The following applies: at 0.1 µM.
Chain of Phosphorylase b kinase gamma catalytic chain, skeletal muscle/heart isoform (Homo sapiens) (Q16816 whole entry, looked up, canonical isoform): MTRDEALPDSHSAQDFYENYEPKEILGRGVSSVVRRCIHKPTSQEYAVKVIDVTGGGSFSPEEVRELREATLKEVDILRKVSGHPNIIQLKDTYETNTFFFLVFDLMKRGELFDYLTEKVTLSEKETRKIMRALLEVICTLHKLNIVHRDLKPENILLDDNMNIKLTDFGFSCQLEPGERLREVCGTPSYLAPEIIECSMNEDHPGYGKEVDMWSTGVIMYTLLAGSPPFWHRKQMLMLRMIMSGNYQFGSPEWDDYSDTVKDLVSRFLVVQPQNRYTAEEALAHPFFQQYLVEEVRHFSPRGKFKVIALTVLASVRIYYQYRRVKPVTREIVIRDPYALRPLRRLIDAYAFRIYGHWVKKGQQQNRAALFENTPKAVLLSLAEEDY
For assay [15] the target is unchanged. The following applies: at 1 µM.
Assay [16] addresses T2, Phosphorylase b kinase gamma catalytic chain, liver/testis isoform (Homo sapiens) (UniProt P15735).
T2 sequence (whole entry): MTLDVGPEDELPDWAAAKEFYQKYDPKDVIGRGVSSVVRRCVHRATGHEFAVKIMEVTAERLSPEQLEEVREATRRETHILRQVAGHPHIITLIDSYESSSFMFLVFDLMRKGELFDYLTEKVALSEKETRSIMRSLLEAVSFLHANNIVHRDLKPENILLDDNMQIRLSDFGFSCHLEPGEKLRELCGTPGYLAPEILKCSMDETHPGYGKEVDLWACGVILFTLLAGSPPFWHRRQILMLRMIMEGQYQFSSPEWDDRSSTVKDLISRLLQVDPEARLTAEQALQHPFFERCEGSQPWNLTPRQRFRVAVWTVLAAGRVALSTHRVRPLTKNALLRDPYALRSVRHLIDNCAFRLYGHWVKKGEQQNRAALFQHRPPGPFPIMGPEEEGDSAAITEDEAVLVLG
The conditions noted are these: at 0.1 µM.

For assay [17], the target named is T2, Phosphorylase b kinase gamma catalytic chain, liver/testis isoform (Homo sapiens). The following applies: at 1 µM.
The target in assay [18] is Serine/threonine-protein kinase pim-1 (Homo sapiens) (UniProt P11309). The following applies: at 0.1 µM.
Chain of Serine/threonine-protein kinase pim-1 (Homo sapiens) (P11309 whole entry, looked up): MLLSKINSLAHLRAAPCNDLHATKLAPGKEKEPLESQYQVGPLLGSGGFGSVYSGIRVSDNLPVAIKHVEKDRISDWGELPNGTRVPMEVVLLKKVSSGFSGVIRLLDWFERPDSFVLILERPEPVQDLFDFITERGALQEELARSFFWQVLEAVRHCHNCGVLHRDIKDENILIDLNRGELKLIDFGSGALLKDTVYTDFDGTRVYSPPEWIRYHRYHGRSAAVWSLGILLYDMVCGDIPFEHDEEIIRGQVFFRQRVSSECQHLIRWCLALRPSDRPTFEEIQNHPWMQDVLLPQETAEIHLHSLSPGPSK
Assay [19] shares this target. The conditions noted are these: at 1 µM.
Assay [20] deals with Serine/threonine-protein kinase pim-2 (Homo sapiens) (UniProt Q9P1W9). The conditions noted are these: at 0.1 µM.
Chain of Serine/threonine-protein kinase pim-2 (Homo sapiens) (Q9P1W9 whole entry, looked up): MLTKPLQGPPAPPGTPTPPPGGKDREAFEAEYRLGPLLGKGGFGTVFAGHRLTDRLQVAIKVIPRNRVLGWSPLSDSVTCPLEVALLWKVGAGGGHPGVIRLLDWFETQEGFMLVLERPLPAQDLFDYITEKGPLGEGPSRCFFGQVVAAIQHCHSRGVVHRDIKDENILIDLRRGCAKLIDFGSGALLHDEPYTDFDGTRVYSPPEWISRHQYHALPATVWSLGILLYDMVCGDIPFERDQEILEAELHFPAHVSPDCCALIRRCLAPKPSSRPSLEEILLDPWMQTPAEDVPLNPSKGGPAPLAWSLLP

Chain of MAP/microtubule affinity-regulating kinase 3 (Homo sapiens) (P27448 whole entry, looked up): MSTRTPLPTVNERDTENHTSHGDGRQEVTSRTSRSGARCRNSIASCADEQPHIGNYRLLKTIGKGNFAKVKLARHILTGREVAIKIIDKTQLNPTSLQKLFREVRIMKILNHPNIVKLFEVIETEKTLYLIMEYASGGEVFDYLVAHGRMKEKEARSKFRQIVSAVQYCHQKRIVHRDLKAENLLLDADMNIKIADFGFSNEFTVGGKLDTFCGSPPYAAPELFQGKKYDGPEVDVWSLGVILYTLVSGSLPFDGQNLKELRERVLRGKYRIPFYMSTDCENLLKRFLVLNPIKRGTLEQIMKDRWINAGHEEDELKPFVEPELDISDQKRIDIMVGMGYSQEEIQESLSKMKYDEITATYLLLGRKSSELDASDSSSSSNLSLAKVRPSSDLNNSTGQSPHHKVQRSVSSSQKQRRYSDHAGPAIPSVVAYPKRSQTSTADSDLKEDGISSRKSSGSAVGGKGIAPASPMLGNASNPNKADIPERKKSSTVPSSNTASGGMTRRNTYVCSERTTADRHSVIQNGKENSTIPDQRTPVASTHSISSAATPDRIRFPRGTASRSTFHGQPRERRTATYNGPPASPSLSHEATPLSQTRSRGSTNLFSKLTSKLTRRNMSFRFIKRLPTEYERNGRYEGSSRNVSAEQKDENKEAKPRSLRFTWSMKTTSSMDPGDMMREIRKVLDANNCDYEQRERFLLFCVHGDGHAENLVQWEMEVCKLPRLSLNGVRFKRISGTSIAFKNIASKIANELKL
Chain of Maternal embryonic leucine zipper kinase (Homo sapiens) (Q14680 whole entry, looked up): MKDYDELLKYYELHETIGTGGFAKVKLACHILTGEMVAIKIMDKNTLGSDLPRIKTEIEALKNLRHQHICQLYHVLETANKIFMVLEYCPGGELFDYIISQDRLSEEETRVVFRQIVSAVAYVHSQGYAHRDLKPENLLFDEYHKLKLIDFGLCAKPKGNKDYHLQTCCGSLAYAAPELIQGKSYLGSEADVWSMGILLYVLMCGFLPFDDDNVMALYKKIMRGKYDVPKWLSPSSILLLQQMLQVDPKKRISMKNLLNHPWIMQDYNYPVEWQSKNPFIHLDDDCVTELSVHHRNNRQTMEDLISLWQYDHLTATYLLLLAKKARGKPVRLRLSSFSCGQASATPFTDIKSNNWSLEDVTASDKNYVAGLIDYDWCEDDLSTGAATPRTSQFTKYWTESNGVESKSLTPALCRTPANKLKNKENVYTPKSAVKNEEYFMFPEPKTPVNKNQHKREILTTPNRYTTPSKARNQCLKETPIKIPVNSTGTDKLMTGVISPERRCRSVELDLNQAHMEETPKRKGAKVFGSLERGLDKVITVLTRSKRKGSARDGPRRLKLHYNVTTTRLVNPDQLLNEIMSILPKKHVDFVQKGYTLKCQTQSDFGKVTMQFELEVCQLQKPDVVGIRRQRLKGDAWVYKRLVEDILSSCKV
Chain of PAS domain-containing serine/threonine-protein kinase (Homo sapiens) (Q96RG2 whole entry, the tested form may be a part): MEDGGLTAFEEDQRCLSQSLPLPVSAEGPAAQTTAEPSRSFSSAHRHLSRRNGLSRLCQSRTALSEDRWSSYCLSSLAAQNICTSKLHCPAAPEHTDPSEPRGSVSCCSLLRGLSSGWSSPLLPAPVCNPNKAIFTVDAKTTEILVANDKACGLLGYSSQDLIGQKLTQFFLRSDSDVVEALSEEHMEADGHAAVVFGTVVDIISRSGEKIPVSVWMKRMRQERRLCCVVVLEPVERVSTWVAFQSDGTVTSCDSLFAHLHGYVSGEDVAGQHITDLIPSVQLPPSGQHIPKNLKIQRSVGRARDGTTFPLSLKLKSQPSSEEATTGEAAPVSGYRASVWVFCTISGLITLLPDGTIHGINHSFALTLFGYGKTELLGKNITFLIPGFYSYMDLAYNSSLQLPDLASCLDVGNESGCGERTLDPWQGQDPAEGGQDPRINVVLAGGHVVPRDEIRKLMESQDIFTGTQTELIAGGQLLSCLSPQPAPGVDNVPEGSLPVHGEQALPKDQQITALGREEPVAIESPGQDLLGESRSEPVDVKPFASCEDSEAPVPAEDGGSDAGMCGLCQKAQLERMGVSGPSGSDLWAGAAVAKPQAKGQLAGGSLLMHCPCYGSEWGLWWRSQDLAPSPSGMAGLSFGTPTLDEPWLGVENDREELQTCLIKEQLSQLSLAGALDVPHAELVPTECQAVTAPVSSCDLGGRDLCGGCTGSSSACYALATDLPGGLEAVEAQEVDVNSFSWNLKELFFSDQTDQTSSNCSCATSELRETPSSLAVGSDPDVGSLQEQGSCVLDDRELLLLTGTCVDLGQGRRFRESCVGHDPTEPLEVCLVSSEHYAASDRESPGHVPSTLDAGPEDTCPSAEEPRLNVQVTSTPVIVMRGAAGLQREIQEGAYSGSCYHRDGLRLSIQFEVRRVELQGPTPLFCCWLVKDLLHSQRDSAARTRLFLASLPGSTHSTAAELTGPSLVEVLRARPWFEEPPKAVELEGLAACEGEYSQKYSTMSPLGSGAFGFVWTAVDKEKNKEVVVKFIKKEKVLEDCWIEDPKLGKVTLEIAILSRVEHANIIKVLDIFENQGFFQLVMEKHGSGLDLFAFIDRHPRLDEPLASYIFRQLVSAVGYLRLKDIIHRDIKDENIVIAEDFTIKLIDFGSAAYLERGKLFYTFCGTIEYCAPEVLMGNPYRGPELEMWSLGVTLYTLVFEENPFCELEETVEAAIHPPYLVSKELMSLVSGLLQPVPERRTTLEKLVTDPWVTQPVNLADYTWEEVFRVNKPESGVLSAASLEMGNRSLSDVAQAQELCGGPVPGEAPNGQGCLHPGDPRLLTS

Turning to `CN(C)c1ccc2c(c1)/C(=C/Nc1ccc(S(N)(=O)=O)cc1)C(=O)N2`, the inhibition in assay [1] was found to be 32.7%; in assay [2], 6.9%; in [3], 32.5%; in [4], 3.82%; in assay [5] it was 20.4%; in assay [6], 1.64%. Also, the inhibition in [7] is 9.3%; in [8] it was 1.66%; in [9] it was 3.67%; in assay [10] it was 3.86%; in assay [11], 18.6%; in [12], -0.32%. The inhibition in [13] is -0.69%; in [14], 15.3%; in [15], 49.3%; in assay [16] it was 2.06%; in assay [17], 13.8%; in assay [18], 1.26%. Besides, the inhibition in assay [19] is 1.23%; in assay [20] it was 0.23%.
Regarding `O=C1NC(=O)C(c2cccc(Cl)c2)=C1Nc1ccc(Cl)c(C(=O)O)c1`, the inhibition is 8% in [1]; 0.26% in [2]; 1.44% in [3]; -0.69% in [4]; 3.67% in assay [5]; 3.32% in [6]. Further, the inhibition in [7] is 5.32%; in assay [8], 2.61%; in assay [9], 4%; in assay [10] it was -2.87%; in [11] it was 0.4%; in assay [12] it was 0.25%. Besides, the inhibition is 1.42% in [13]; 3.55% in [14]; 5.32% in assay [15]; 4.58% in [16]; 5.29% in assay [17]; -0.66% in assay [18]. For the same compound, the inhibition in assay [19] is -0.28%; in assay [20], -0.18%.
Turning to `COc1cc(C)c(N(C)C(=O)CN(C)C)cc1Nc1nc(Nc2cccc(F)c2C(N)=O)c2cc[nH]c2n1`, the inhibition is 4.11% in [1]; 1.12% in [2]; 1.75% in assay [3]; -1.34% in assay [4]; 5.45% in [5]; -0.51% in assay [6]. Further, the inhibition in [7] is 1.72%; in [8], -1.19%; in [9], -0.74%; in assay [10] it was 0.4%; in [11], 1.79%; in assay [12], 0.61%. For the same compound, the inhibition in [13] is -1.13%; in assay [14] it was -1.13%; in assay [15], 2.95%; in [16], 3.64%; in assay [17], -0.16%; in [18], 1.05%. In addition, the inhibition in assay [19] is 3.33%; in [20], -3.42%.
Regarding `NC(=O)Cc1ccccc1Oc1nccc(-c2c(-c3ccc(F)cc3)ncn2C2CCNCC2)n1`, the inhibition in assay [1] came out at 5.15%; in assay [2], 1.54%; in assay [3] it was 1.97%; in assay [4], 1.5%; in assay [5] it was 5.18%; in [6] it was 1.93%. Moreover, the inhibition was found to be 1.72% in assay [7]; 0.62% in assay [8]; 0.77% in assay [9]; 1.48% in [10]; 2.22% in [11]; 0.15% in assay [12]. Besides, the inhibition in assay [13] is -0.7%; in assay [14] it was 4.43%; in [15], 6.28%; in assay [16], 2.61%; in assay [17], 0.83%; in [18], 0.4%. Further, the inhibition worked out at 0.97% in [19] and 0.18% in [20].
Take `Clc1ccc(CNc2nccc(-c3cnn4ncccc34)n2)cc1`: the inhibition in assay [1] was 2.59%; in assay [2], -0.78%; in assay [3], -0.74%; in assay [4] it was -0.99%; in assay [5] it was 16.4%; in assay [6] it was 1.08%. The inhibition in assay [7] is 6.48%; in assay [8], 1.92%; in assay [9] it was 10.7%; in assay [10], -0.61%; in assay [11], 2.93%; in [12], 0.92%. Besides, the inhibition was 1.97% in assay [13]; -0.23% in assay [14]; 5.35% in assay [15]; 2.58% in [16]; 2.28% in assay [17]; 1.63% in assay [18]. Further, the inhibition in assay [19] is 3.93%; in assay [20] it was -0.52%.
Take `NS(=O)(=O)c1ccc(N/N=C2\C(=O)Nc3ccc(-c4cnco4)cc32)cc1`: the inhibition in assay [1] came to 17.4%; in [2] it was 4.35%; in assay [3], 26.1%; in assay [4], 5.8%; in [5], 32.9%; in [6] it was 1.41%. The inhibition in assay [7] amounted to 7.87%; in assay [8] it was 2.14%; in [9], 8.88%; in assay [10] it was 1.73%; in assay [11], 16.6%; in [12] it was 0.16%. In addition, the inhibition in [13] turned out to be 4.38%; in assay [14], 5.17%; in [15] it was 27.9%; in assay [16] it was 1.94%; in assay [17], 4.44%; in [18] it was 4.65%. Further, the results for the inhibition in [19] and in [20] were 38.9% and -0.37%, respectively.
With `CN(c1ccc(NC(=O)Nc2c(Cl)cccc2Cl)cc1)c1ccnc(Nc2cccc(CS(C)(=O)=O)c2)n1`, the inhibition was 13.3% in assay [1]; 2.82% in assay [2]; 12.8% in assay [3]; 3.73% in [4]; 3.32% in assay [5]; 10.2% in assay [6]. Moreover, the inhibition is 27.9% in assay [7]; 20.4% in assay [8]; 45.6% in assay [9]; -0.82% in assay [10]; 2.99% in assay [11]; 0.68% in assay [12]. The inhibition was 2.77% in [13]; 2.51% in assay [14]; 8.06% in [15]; 2.8% in [16]; 6.5% in assay [17]; -0.26% in assay [18]. Moreover, the inhibition in assay [19] amounted to 0.34%; in [20], 0.03%.
As for `NC(=O)c1cc(-c2ccc(F)cc2)cc(-c2ccncc2)c1N`, the inhibition in assay [1] was -2.7%; in assay [2], 1.2%; in assay [3], 2.29%; in [4], 2.86%; in [5], 4.94%; in assay [6], 3.36%. The inhibition in [7] is 12.1%; in assay [8] it was 1.44%; in [9], 3.34%; in assay [10], 0.15%; in assay [11], -0.63%; in [12], -1.01%. For the same compound, the inhibition in assay [13] is -1.24%; in [14], 5.8%; in [15], 5.92%; in assay [16], 4.55%; in assay [17], 5.76%; in [18] it was 0.02%. Further, the inhibition in assay [19] was 1.09%; in assay [20], -0.12%.
For the compound `COc1cc(Nc2ncc(-c3ccccc3)o2)cc(OC)c1OC`, the inhibition in assay [1] is 22.1%; in assay [2], 2.46%; in [3], 13.4%; in [4] it was -0.49%; in [5], 5.74%; in assay [6] it was 4.6%. The inhibition is 30.4% in assay [7]; 1.26% in assay [8]; 24.2% in [9]; 2.94% in assay [10]; 15.6% in assay [11]; 0.63% in [12]. In addition, the inhibition in [13] was -0.67%; in assay [14], 3.23%; in [15], 20.9%; in assay [16], -2.9%; in [17] it was -2.15%; in assay [18] it was 0.68%. Besides, the inhibition in assay [19] was determined as 2.12%; in assay [20] it was 0.06%.

For orientation: inhibition means the relative decrease from the control value, in per cent.
